# Wnt act – Wnt/beta-catenin pathway activation | Wnt/beta-catenin reporter cell assay, activator, plate reader | AID 743398 | activation, % at 9.35 µM | actives 1.2% (n = 300,000); in the data active = activation above about 30%, passing the limit was not always enough; inconclusive = no clear call, values can overlap the other calls;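 also: 0% = neutral control wells and 100% = positive control wells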
# MITF TRPM1 HTS – increases MITF-driven TRPM1 promoter luciferase signal | SK-MEL-5 TRPM1-promoter luciferase, 24 h; % of positive control, neutral wells = 0 | AID 588334 | activation, % at 12.5 µM | actives 0.75% (n = 300,000);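 active = mean activation of at least 80% with every replicate also reaching 80%; inconclusive = mean reaches 80% but some replicate falls short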;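 also: 0% = neutral control wells and 100% = parthenolide positive control wells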
# MITF TRPM1 inh – reduces MITF-dependent TRPM1 promoter luciferase signal. SK-MEL-5 TRPM1 promoter luciferase, 24 h. inhibition, % at 12.5 µM. actives 0.83% (n = 330,000). AID 488899;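 active = mean inhibition across replicates of 60% or more, whatever share of single replicates reaches that level; inconclusive = some that reach 60%, reason not given; inactive = mean inhibition across replicates below 60%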
# esBAF inh – SWI/SNF esBAF complex inhibition; mouse ES cells, Bmi1-luciferase knock-in reporter, 24 h; 100% = twice the neutral-well signal; reporter increase, % at 12.5 µM; actives 2% (n = 350,000); AID 602393; in the data active = activation above about 40%; inconclusive = no clear call, values can overlap the other calls;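 also: 0% = median of the plate's neutral control wells and 100% = double that signal; a rise in the Bmi1 reporter signal indicates esBAF inhibition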
# LMP1 NFkB inh – reduces LMP1-driven NF-kappaB luciferase signal; LMP1-induced NF-kappaB luciferase reporter cells, luminescence; inhibition, % at 12.5 µM; actives 0.69% (n = 350,000); AID 504558; in the data active = inhibition above about 41%; inconclusive = no clear call, values can overlap the other calls;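 also: 0% = neutral control wells and 100% = reference inhibitor control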
# C2C12 statin – protects C2C12 myotubes from simvastatin toxicity. ATP luminescence, 48 h; scaled: DMSO 0, geranylgeraniol control 100. rescue of ATP level, % at 7.49 µM. actives 0.78% (n = 330,000). AID 602340;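 active = mean ATP rescue above about 67%, or every replicate alone reaching that limit, limit read from the data, passing the limit was not always enough; inconclusive = no clear call, values can overlap the other calls; inactive = mean under the limit and some replicate under it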;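 also: myotubes were challenged with 10 µM simvastatin during compound exposure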
# Numbers without * were called inactive; u = inconclusive; x = not tested or not shown; ! = not confirmed by another sample. Only some compounds are listed: those with a hit (about 4% of all), similar ones and a draw of the others.
SMILES,Wnt act,MITF TRPM1 HTS,MITF TRPM1 inh,esBAF inh,LMP1 NFkB inh,C2C12 statin
CC(C)C#Cc1cnc2c(c1)C(=O)N([C@@H](C)CO)C[C@H](C)[C@@H](CN(C)C(=O)Nc1ccccc1F)O2,x,x,x,-5.7,x,-1.0
CCCc1nn(C)c(C(=O)Nc2ccc(C)c(C)c2)c1Cl,12.3,62.3,-62.0,70.4*,-27.4,-7.5
CCOc1cc(C(=O)CSc2nnc(CNc3ccc(Cl)cc3)o2)ccc1NC(=O)CC,-1.1,-85.3,85.4*,-4.1,-6.1,-122.3
CCOc1ccccc1-n1c(N)c(C(N)=O)sc1=S,-2.1,-0.8,3.9,-2.6,-0.3,-8.6
C[C@H](CO)N1C[C@H](C)[C@@H](CN(C)Cc2ccc(Cl)c(Cl)c2)Oc2ccc(NC(=O)C3CCCCC3)cc2CC1=O,x,x,x,1.7,x,131.8*
O=C(c1ccc(F)cc1)N1CCN(Cc2ccccc2Br)CC1,x,8.2,-0.2,4.5,-0.6,-3.6
CCCCOc1ccc(CSc2n[nH]c(C)n2)cc1,x,92.7*,-91.7,6.5,-9.4,-14.9
Cc1ccc(NC(=O)c2ccc3nc[nH]c3c2)nc1,26.0,27.6,-23.6,x,-3.8,x
COc1ncccc1-c1nnn(-c2ccc(Cl)nc2)n1,11.0,69.7,-63.2,19.1,-22.4,8.2
CCCC(=O)NC(c1ccc2c(c1)OCO2)c1cc(Cl)c2cccnc2c1O (stereo not drawn),x,-27.5,30.6,x,12.9,x
Cc1ccc(CN(Cc2cc3cccc(C)c3[nH]c2=O)C(=O)N(C)C)cc1,-6.6,-12.3,10.6,-6.3,-3.9,15.6
O=C(c1ccc(S(=O)(=O)NCC2CCCO2)cc1)N1CCN(c2cccc(Cl)c2)CC1 (stereo not drawn),-1.5,-13.6,17.3,x,2.0,x
Oc1ccc(Nc2ncnc3ccccc23)cc1,1.6,x,4.3,2.7,22.7,-7.5
COc1ccc(C(=O)CN2C(=O)NC3(CCCCCC3)C2=O)cc1,4.8,9.7,-5.0,x,-0.1,x
COc1ccccc1C1NC(=O)NC(C)=C1C(=O)OCC1CCCCC1 (stereo not drawn),-1.0,x,x,-2.9,3.6,-6.2
C/C=C/c1ccc2c(c1)O[C@@H](CN(C)CC1CC1)[C@@H](C)CN([C@@H](C)CO)S2(=O)=O,x,x,x,1.7,x,-4.2
CCOc1ccc(N2C(=O)CC(N(C)Cc3ccccc3)C2=O)cc1 (stereo not drawn),-2.3,11.8,-8.5,x,-3.6,x
COc1cccc2c(N/N=C/c3ccccc3)cc(C)nc12,6.7,-2.5,4.6,6.3,1.8,18.3
CCc1ccc(NC(=O)CSc2nc3ccccc3c(=O)n2CCCN2CCC(C)CC2)cc1,-3.3,14.2,-11.7,2.1,8.9,-17.1
C[C@@H]1CCCCO[C@@H](CN(C)C(=O)Cc2ccccc2)[C@@H](C)CN([C@@H](C)CO)C(=O)c2cc(NC(=O)Nc3ccc(C(F)(F)F)cc3)ccc2O1,x,x,x,-3.8,x,-94.1
CC(=O)c1ccc2c(c1)C1C=CCC1C(c1ccncc1)N2 (stereo not drawn),x,33.5,-30.9,54.3*,-16.2,3.6
Cc1ccccc1NC(=O)c1nnn(-c2ccc3c(c2)OCCO3)c1N,36.5*,86.5*,-79.9,x,-7.1,x
COc1cccc(NC(=O)Nc2ccccc2Br)c1,22.9,71.7,-70.1,59.5*,-7.4,-1.5
CCOC(=O)c1cccc(-c2ccc(C=O)o2)c1,-2.4,25.2,-23.2,14.5,-1.0,-5.9
COc1ccc2c(c1)CCc1c(C(=O)NCc3ccco3)noc1-2,21.3,100.3*,-102.2,41.8*,-27.6,3.7
SMILES,Wnt act,MITF TRPM1 HTS,MITF TRPM1 inh,esBAF inh,LMP1 NFkB inh,C2C12 statin
O=C(CN1CCC(C(O)(c2ccccc2)c2ccccc2)CC1)Nc1ccccc1,x,-5.1,5.6,-4.3,1.7,9.8
Cc1ccc(N(CC(=O)NC2CCCCC2)C(=O)Cn2nnc(-c3ccc(C)o3)n2)cc1,-0.5,5.4,-2.9,3.5,7.5,9.3
CCCNC(=O)Nc1cccc(C(=O)OC)c1,34.5*,5.0,-1.3,x,0.5,x
O=C(NC1CC1)C1Nc2ccc(OC(F)(F)F)cc2C2C=CCC12 (stereo not drawn),39.4*,-8.2,9.8,-3.7,2.1,7.9
c1ccc(Nc2ncnc3c2oc2ccccc23)cc1,29.0,11.4,-9.8,87.7*,-10.4,-12.8
N=c1n(CC(=O)c2ccc([N+](=O)[O-])cc2)c2ccccc2n1Cc1ccccc1Cl,2.4,-77.1,79.1*,x,-16.4,x
CCCCC(=O)NC(c1ccc(N(C)C)cc1)c1ccc2cccnc2c1O (stereo not drawn),1.5,-59.1,61.0*,-59.2,33.5,-51.6
CCOC(=O)c1sc(NC(=O)c2c(C)nn(Cc3ccccc3)c2C)cc1C,-0.3,10.8,-15.2,20.0,-2.7,102.4*
Cc1c(/C(O)=C2/C(=O)C(=O)N(CCN3CCOCC3)C2c2ccccn2)cnn1-c1ccccc1 (stereo not drawn),-32.8,-41.6,46.7,x,54.7*,x
CC1(C)Cc2c(c(N3CCOCC3)nc3sc(C(=O)Nc4ccccc4)c(N)c23)CO1,33.6*,10.6,-14.4,38.3,-15.7,-52.5
O=C(Nc1cnc2ccccc2c1)N1CCCCC1,x,94.2*,-91.1,x,-19.0,x
COc1ccc(C(=O)N2CC(=O)Nc3ccccc32)cc1S(=O)(=O)N1CCCC1,-1.3,13.9,-12.1,x,43.2*,x
COc1ccc(S(=O)(=O)Nc2cccc3c2O[C@H](CN(C)C(=O)Nc2ccc4c(c2)OCO4)[C@@H](C)CN([C@@H](C)CO)C3=O)cc1,x,x,x,1.1,x,x
CCCCN(CC)CCCNC(=S)Nc1ccc2nc(N3CCN(C)CC3)cc(C)c2c1,3.0,6.8,-5.6,x,-12.5,x
Nc1c(-c2ccc(Cl)cc2)cnn1-c1cccc([N+](=O)[O-])c1,x,x,-34.5,64.2*,-15.6,-7.7
C=CCOc1ccc2c(OC)c3ccoc3nc2c1OC,35.4*,26.5,-26.1,48.2*,-26.3,92.1*
Cc1cc(-c2nc3ccccc3o2)c2ccccc2n1,5.7,x,-4.3,1.8,0.6,-9.5
Cc1oc(-c2ccc(Cl)cc2)nc1CS(=O)CC(=O)NC1CCCC1 (stereo not drawn),1.1,-4.8,4.7,1.3,-3.7,98.9*
COc1ccccc1OCc1cc(C(=O)N2CC3C[C@@H]4CC2C[C@H](C3)C4)no1,23.2,88.9*,-85.0,63.3*,-42.2,-5.3
Cc1cc(=O)[nH]c(N/N=C/c2c(C)nn(-c3ccccc3)c2C)n1,-1.6,3.8,-0.9,-5.1,9.0,-12.9
CNC(=O)c1cc2cccc(OC)c2oc1=O,x,-7.0,9.8,-7.1,-1.4,-5.0
O=C(/C=C/Nc1ccc(Br)cn1)c1cccc(OC(F)F)c1,14.9,93.4*,-86.8,68.1*,-39.4,-2.1
CCSc1nc2ccccc2n1C(=O)/C=C\c1ccc(OC)c(OC)c1,28.6,-69.0,68.6*,21.2,67.8*,25.1
COc1ccccc1C1=NOC(CN2C(=O)c3ccccc3S2(=O)=O)C1 (stereo not drawn),36.9*,103.6*,-103.2,x,-7.5,x
C=CCn1c(SCC(=O)N(CC)c2c(N)n(Cc3ccccc3)c(=O)[nH]c2=O)nnc1-c1ccccc1OC,8.4,3.2,-2.2,-0.6,7.2,8.5
COc1cc2sc(-c3ccccc3OC)c(-c3ccc(OCCN4CCCCC4)cc3)c2cc1OC,-4.4,-23.7,24.7,-88.5,-27.1,-44.6
NC(=S)Nc1cnc2ccccc2c1,x,-10.8,9.2,15.3,-2.8,-169.6
COc1ccc(NC(=O)Nc2ccc3c(c2)C(=O)N([C@H](C)CO)C[C@H](C)[C@H](CN(C)S(=O)(=O)c2cn(C)cn2)OCCCC[C@H](C)O3)cc1,x,x,x,-6.3,x,x

# Compound activity: PubChem, Broad Institute
